Tested on: NEK4
Conditions: concentration: 1 μM, replicates: in singlicate; n = 1
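Note: KINOMEscan kinase panel screen.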

`Cc1cccc(-c2nc(-c3ccc(S(C)(=O)=O)cc3)sc2-c2ccncc2)c1` and `CCc1nc(-c2cccc(C)c2)c(-c2ccnc(NCc3ccccc3)c2)s1` are the same in “%Inh” value: 0% for the first, 0% for the second.

`Nc1nc(-c2ccc3c(N)n[nH]c3c2)cc(N2CCCC2)n1` [GSK2227430] and `Nc1nccc(-c2c(-c3ccc(F)cc3)ncn2C2CCN(CC(F)(F)F)CC2)n1` [SB-236560] are the same in “%Inh” value: 0% for the first, 0% for the second.

`NCC(NC(=O)c1cc(-c2cn[nH]c2)c(-c2ccnc3[nH]ccc23)s1)c1ccccc1.O=C(O)C(F)(F)F.O=C(O)C(F)(F)F` (stereo not drawn) [GSK1325775] and `O=C(Nc1cccc(-c2nn3ncccc3c2-c2ccnc(Nc3cccc(C(F)(F)F)c3)n2)c1)c1c(F)cccc1F` [GSK299495] are the same in “%Inh” value: 0% for the first, 0% for the second.

Compared with `Cc1c(Cn2c(C)nn3c(=O)cc(N4CCOC(C)C4)nc23)cccc1C(F)(F)F` (stereo not drawn) [GSK2344444], `COc1ccc(Nc2ncc(C#N)c(Nc3ccccc3C(N)=O)n2)cc1N1CCN(C)CC1.Cl` [GSK1558669] is higher in “%Inh” value: 22% for the first, 94.7% for the second.

`N#Cc1c(N2CCOCC2)sc(-c2ccn[nH]2)c1-c1ccc(Cl)cc1` and `O=C(NCCCN1CCOCC1)c1cccc(Nc2nccc(Nc3ccc(Oc4ccccc4)cc3)n2)c1` [GW663929] are the same in “%Inh” value: 0% for the first, 0% for the second.

`CC(=O)Nc1ccc(COc2ccc(Nc3ccnc4cc(-c5ccccn5)ccc34)cc2)cc1.Cl` [GW440148] and `COc1cc2c(cc1OCCN1CCN(C)CC1)ncc1c3ccc(C#N)cc3[nH]c21` are the same in “%Inh” value: 0% for the first, 0% for the second.

Reference: article PMC5540273 (PLoS ONE, 2017)
